Test results published in PubChem BioAssay AID623996 (NMMLSC, 2012).
Results with a measured potency or affinity are listed apart.

Target: Multidrug resistance protein CDR1 (Candida albicans) (UniProt P43071)
Experiment: CaCdr1 efflux pump inhibitor potency, dose response, singleplex, Cherry Pick2 set (AID 623996)
Details: S. cerevisiae AD/CaCDR1, Nile Red efflux inhibition, flow cytometry; series mostly up to 100 µM; efflux inhibition response: at the top concentration;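 active means fitted concentration giving half the maximal Nile Red retention below 100 µM; inactive means the rest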

Multidrug resistance protein CDR1 (Candida albicans), sequence (P43071 whole entry, looked up): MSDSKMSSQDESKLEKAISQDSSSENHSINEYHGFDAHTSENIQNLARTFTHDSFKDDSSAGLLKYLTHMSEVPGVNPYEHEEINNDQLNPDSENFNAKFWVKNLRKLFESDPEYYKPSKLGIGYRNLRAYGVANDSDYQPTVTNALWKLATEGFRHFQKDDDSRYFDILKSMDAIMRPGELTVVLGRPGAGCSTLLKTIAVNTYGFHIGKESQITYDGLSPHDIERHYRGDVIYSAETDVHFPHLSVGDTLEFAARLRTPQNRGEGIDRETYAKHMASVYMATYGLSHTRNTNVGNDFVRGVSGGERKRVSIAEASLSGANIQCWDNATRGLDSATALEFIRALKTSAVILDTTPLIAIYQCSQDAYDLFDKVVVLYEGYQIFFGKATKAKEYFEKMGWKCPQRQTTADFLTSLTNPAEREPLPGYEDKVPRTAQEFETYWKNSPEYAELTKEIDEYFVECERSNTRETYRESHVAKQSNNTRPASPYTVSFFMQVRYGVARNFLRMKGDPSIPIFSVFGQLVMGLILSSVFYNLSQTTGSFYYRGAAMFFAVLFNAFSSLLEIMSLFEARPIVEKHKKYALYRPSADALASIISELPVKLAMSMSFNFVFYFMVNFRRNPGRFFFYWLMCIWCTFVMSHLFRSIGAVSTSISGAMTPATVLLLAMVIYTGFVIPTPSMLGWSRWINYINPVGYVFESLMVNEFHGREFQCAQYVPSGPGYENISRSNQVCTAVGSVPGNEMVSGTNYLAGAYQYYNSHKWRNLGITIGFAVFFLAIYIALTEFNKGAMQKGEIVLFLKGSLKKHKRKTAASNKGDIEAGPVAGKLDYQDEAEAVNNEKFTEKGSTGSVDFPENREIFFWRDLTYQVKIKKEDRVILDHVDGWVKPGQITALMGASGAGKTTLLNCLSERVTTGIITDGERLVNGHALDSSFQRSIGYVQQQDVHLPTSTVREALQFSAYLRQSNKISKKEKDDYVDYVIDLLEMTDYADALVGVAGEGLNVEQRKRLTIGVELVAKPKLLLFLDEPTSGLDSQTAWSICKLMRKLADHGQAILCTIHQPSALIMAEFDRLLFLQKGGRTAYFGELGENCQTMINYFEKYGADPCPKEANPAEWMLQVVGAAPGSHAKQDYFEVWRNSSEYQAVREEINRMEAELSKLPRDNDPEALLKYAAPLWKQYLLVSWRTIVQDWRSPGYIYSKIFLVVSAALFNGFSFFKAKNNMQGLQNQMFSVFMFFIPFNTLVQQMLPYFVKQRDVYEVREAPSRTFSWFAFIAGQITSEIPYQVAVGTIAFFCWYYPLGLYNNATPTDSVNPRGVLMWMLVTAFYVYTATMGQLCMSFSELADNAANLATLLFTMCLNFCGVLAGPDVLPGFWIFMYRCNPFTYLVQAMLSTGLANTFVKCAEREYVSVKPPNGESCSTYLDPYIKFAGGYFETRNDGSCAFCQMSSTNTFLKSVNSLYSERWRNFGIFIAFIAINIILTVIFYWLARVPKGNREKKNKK

Efflux inhibition response, inactive:
COc1cc(OC)c2ccc(=O)oc2c1C(CCN1CCCC(C)C1)c1ccc(N(C)C)cc1 (stereo not given) 0.72%, O=C(Nc1ccccc1)C1=C[C@@H](c2ccc(C(F)(F)F)cc2)C[C@@H](OCCCCO)O1 1.11%, O=C(/C=C/c1cccs1)N1CCC2(CC1)Oc1ccc(F)cc1C(=O)C21CC(c2ccccc2)=NO1 (stereo not given) 93.9%, O=C(C1CCCN(c2ncnc3c2nc2n3CCCCC2)C1)N1CCN(c2ccccc2F)CC1 (stereo not given) -3.46%, CCCCCc1cc(=O)oc2c(C(CCN3CCCC(C)C3)c3ccc(N(C)C)cc3)c(OC)cc(OC)c12 (stereo not given) -0.75%, COc1ccccc1C(=O)OCCc1ccccc1 -0.84%, COc1ccc(-c2sc3ccccc3c2-c2ccc(OCCN(C)C)cc2)cc1 215%, NS(=O)(=O)c1ccc(N2N=C(c3ccccc3)CC2c2ccc(Br)cc2)cc1 (stereo not given) -0.8%, COc1cccc(-c2sc3ccc(OC)cc3c2-c2ccc(OCCN3CCOCC3)cc2)c1 96.5%, Nc1ccc(C(=O)OCCc2ccccc2)cc1 -0.15%, O=C(c1ccc2c(c1)OCO2)N1CCC2(CC1)Oc1ccc(F)cc1C(=O)C21CC(c2ccccc2)=NO1 (stereo not given) 118%, NC1=NC[C@@H](Cc2ccc(O)cc2)N1CCCCC1CCCCC1 -2.59%, COc1ccc(-c2c[n+](CC(=O)N3c4ccccc4Sc4ccccc43)c3n2CCC3)cc1 -1.3%, O=C(c1ccoc1)N1CCC2(CC1)Oc1ccc(F)cc1C(=O)C21CC(c2ccc(Cl)cc2)=NO1 (stereo not given) 98.9%, CC(C)C(=O)N1CCN(c2ccccc2NC(=O)c2ccc3c(c2)OCCO3)CC1 -2.13%, COc1cc(OC)c2ccc(=O)oc2c1C(CCN1CCCCC1)c1ccc(N(C)C)cc1 (stereo not given) 2.07%, Cc1ccc2c(c1)[C@H]1[C@H](CO2)[C@H](c2ccccc2)[C@]2(C)C(=O)Nc3cc(F)c(F)cc3C(=O)N12 -1.06%, C[C@@]12C(=O)Nc3cc(F)c(F)cc3C(=O)N1[C@H]1c3cc(Cl)ccc3OC[C@@H]1[C@@H]2c1ccccc1 2.74%, Cc1cccc(C2CC(c3ccccc3)=NN2c2ccc(S(N)(=O)=O)cc2)c1 (stereo not given) -1.16%, COc1ccc(C2CC(c3cccc(OC)c3)=NN2c2ccc(S(N)(=O)=O)cc2)cc1 (stereo not given) 1.19%, COc1ccc(C(=O)OCCc2ccc(O)cc2)cc1 -2.8%, C[C@@]12C(=O)Nc3ccc(Cl)cc3C(=O)N1[C@H]1c3cc(Cl)ccc3OC[C@@H]1[C@@H]2c1ccccc1 1.33%, NC1=NC[C@H](Cc2ccc(O)cc2)N1CCc1cc(C(F)(F)F)cc(C(F)(F)F)c1 -1.16%, O=C(Nc1ccccc1)C1=C[C@@H](c2ccc(Br)cc2)C[C@@H](OCCCCO)O1 -3.79%, Cc1ccc(C)c(N2CCN(C(=O)C3CCCN(c4ncnc5c4nc4n5CCCCC4)C3)CC2)c1 (stereo not given) 0.23%, CCC(Cc1ccccc1)OC(=O)c1ccccc1C(=O)O (stereo not given) -2.73%, NS(=O)(=O)c1ccc(N2N=C(c3ccccc3)CC2c2ccc(F)cc2)cc1 (stereo not given) 2.86%, CCO[C@@H]1OC(C(=O)Nc2ccccc2)=C[C@H](c2ccc(Br)cc2)[C@H]1CCCO 124%, O=C(C[n+]1cc(-c2ccccc2)n2c1CCC2)N1c2ccccc2Sc2ccccc21 -1.96%, COc1cc(OC)c2ccc(=O)oc2c1C(CCN1CCCC1)c1ccc(N(C)C)cc1 (stereo not given) -1.94%
